Screens from PubChem.
This excerpt belongs to a sample that is enriched for hits.
LmPK inhibitor = blocks Leishmania mexicana pyruvate kinase activity; Q27686; Potency, µM (top dose mostly 57.5 µM), without a hit: at the highest dose activity change, negative = inhibition, usual class: inhibitors; 290,000 tested, 0.37% active; purified LmPK, Kinase-Glo ATP luminescence, 1 h; note: potency is the fitted concentration of half-maximal effect; % is set by controls: 0 for no effect and ±100 for the full control effect
Target sequence (Q27686 whole entry, looked up): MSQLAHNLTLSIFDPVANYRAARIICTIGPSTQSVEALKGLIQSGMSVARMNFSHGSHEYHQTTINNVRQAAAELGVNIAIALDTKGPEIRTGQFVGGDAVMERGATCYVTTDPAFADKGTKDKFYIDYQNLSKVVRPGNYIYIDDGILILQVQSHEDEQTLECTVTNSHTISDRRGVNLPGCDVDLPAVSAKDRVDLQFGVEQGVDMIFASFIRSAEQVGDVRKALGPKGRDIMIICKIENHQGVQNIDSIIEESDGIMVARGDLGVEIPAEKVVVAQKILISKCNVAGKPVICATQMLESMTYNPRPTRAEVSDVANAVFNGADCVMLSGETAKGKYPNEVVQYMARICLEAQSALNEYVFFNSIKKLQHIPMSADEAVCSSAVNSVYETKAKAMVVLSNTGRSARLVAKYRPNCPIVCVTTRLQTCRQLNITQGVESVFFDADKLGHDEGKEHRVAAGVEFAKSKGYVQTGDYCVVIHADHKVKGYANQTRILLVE
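Screened at intermediate enzyme activity to detect both inhibitors and activators: LmPK at 0.1 nM, with a 0.5 nM enzyme column as activation reference. PEP 0.5 mM, ADP 0.1 mM; ATP detected by luminescence after 1 h.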
TbPYK inhibitor = T. brucei pyruvate kinase inhibition; Q57TT1; TbPYK enzyme, Kinase-Glo Plus ATP luminescence, 45 min; Potency, µM (doses to about 76.8 µM), for the others: at the top dose activity, negative = inhibition, most hits filed as inhibitors; 410,000 tested, 0.12% active; AID 624173; note: potency is the fitted concentration of half-maximal effect; % is set by controls: 0 for no effect and ±100 for the full control effect; nearly all actives have a fitted effect of over 50% in size
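Glycolytic pyruvate kinase of T. brucei was incubated with substrate, test compound and 130 uM ADP for 45 minutes at room temperature. Luminescent Kinase-Glo Plus signal was measured after 10 minutes.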
Giardia FBPA inh = inhibitors of Giardia lamblia fructose-1,6-bisphosphate aldolase. purified Giardia FBPA. Potency, µM (doses to about 59.6 µM), inactives show top-dose activity, negative = inhibition, most hits filed as inhibitors. 290,000 tested, 0.71% active; note: potency is the fitted concentration of half-maximal effect; % is set by controls: 0 for no effect and ±100 for the full control effect; nearly all actives have a fitted effect of over 55% in size
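40 nM FBPA preincubated 10 min at RT with compound (up to 57.5 uM final), then substrate plus GAPDH/TPI/NAD/arsenate coupling and diaphorase/resazurin added. Fluorescence read after 20 min at RT, 525/598 nm.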
Cycloheximide cs = affects cycloheximide protein synthesis inhibition readout, counter-screen; cell reporter, cycloheximide protein synthesis inhibition counterscreen; max response, %; 300,000 tested, 12% active; in the data active = max response mostly above about 13%, no sharp cut-off; inactive = mostly below about 14%; note: read at 38.3 µM for the half of the compounds with a filed dose; 0% is about no effect
Sm TGR inh = S. mansoni TGR enzyme inhibition. Q962Y6. purified TGR, DTNB reduction, TNB absorbance 405 nm. Potency, µM (highest dose often 114 µM), without a hit: top-dose activity change, negative = inhibition, usual class: inhibitors. 360,000 tested, 3% active; note: potency is the fitted concentration of half-maximal effect; % is set by controls: 0 for no effect and ±100 for the full control effect; nearly all actives have a fitted effect of over 60% in size
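TGR 20 nM + NADPH 100 uM (dispensed conc.), cpd preinc 15 min RT; start with NADPH (500 uM addition) then DTNB (15 mM addition). Kinetic TNB absorbance, 405 nm filter. Four-parameter Hill fit across titration.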
Shiga toxin inh = Shiga toxin inhibition; Vero cells, Shiga toxin protein synthesis inhibition reporter; inhibition, % at 38.7 µM; 290,000 tested, 9.2% active; in the data active = inhibition mostly above about 28%, no sharp cut-off; inactive = mostly below about 43%; note: 0% is about no effect
* hit, by the source's call; ? = inconclusive; . = no result given; + = active, no number; [ ] = another dose, or the depositor's remark. Unless noted, calls come from the whole dose curve; as a rule, active = well fitted curve in the direction sought with a large enough effect; inconclusive = small, poorly fitted or top-dose-only effect, or another doubt; inactive = no such curve, though single readings can be large; an effect the other way counts as inactive or inconclusive.

SMILES | LmPK inhibitor | TbPYK inhibitor | Giardia FBPA inh | Cycloheximide cs | Sm TGR inh | Shiga toxin inh
CCOc1ccc(NC(=O)c2cc3cc(C)ccc3n2C)cc1 | . | 0.3% | . | . | 5.4% | .
CCCCCCCCOc1c(OC)cc(/C=C/C(=O)N2CCN(c3ccc(C)c(C)c3)CC2)cc1OC | . | . | 2.5% | 5.3 | . | 19.0
Cc1[nH]c2ccccc2c1CC(=O)O | 4.2% | 0.0% | 0.5% | 10.5 | 44.7µM* | -13.7
Cc1nn2c(-c3ccco3)ccnc2c1-c1ccc(Cl)cc1 | . | 2.1% | . | . | -0.9% | .
O=C(NCc1ccccn1)C(=O)Nc1ccccc1 | -26.8% | 2.6% | 1.0% | 23.3* | -2.9%[57.1 µM] | 67.3*
CCOc1ccc(C(=O)C2CCN(CC(=O)Nc3nccs3)CC2)cc1 | -1.9% | -0.7% | ? | -6.9 | -1.9% | -4.4
O=C(c1cc2ccccn2n1)N1CCCC1 | -2.1% | . | -5.6% | -5.2 | -25.8% | -4.0
COc1c(O)ccc(/C=N/NC(=O)c2ccc3c(c2)OCCO3)c1[N+](=O)[O-] | 0.8% | 3.5% | -0.4% | 21.3* | -0.4% | 51.9*
Cc1ccc(S(=O)(=O)NN=Cc2ccc(N3CCOCC3)cc2)cc1[N+](=O)[O-] | . | -8.7% | . | . | . | .
CCOc1cccc(C(=O)NC(=S)Nc2cccc(C)c2)c1 | 4.6% | -1.8% | -2.7% | 8.9 | ? | 65.5*
CC(Sc1nc(-c2ccco2)nc2c1c(=O)n(C)c(=O)n2C)C(=O)O (stereo not drawn) | 5.7% | 0.8% | 7.5% | -2.7 | 39.8µM* | -9.4
COc1ccc(Cl)cc1NC(=S)Nc1cccc(C)c1 | 4.7% | 2.1% | 0.6% | 1.5 | -1.4% | -2.8
COc1ccccc1N1CCN(C(=O)c2cc3c(=O)n(Cc4ccco4)ccc3nc2C)CC1 | . | -22.5% | . | . | 14.1µM* | .
O=C(CSc1nnc(-c2ccc(Cl)cc2)o1)c1ccc([N+](=O)[O-])cc1 | . | 4.1% | . | . | 8.1% | .
COc1ccc(CC2=CC(=O)c3ccccc3C2=O)cc1 | -7.1% | ? | ? | 55.8* | 28.2µM* | 123.3*
O=C(N/N=C/c1cc(Br)c(O)c(Br)c1)c1cccnc1 | 4.4% | 4.9% | -22.7% | 9.4 | 89.1µM* | 19.3
COc1ccc2oc(C(=O)NCCN3CCOCC3)c(C)c2c1OC | ? | 3.2% | . | 61.1* | 8.8% | 63.2*
Cc1ccccc1NC(=O)C(=O)NCc1ccccn1 | -3.7% | -0.2% | -2.4% | 27.1* | 3.3% | 11.5
O=C(CSc1nc2ccccc2o1)N/N=C/c1ccc(O)c(O)c1 | -1.6% | -3.6% | -25.9% | 22.4* | -23.0% | 31.1*
Cc1ccc(C)c(CN2CCC(CNC(=O)C(CC(C)C)N3Cc4ccccc4C3=O)CC2)c1 (stereo not drawn) | . | 6.6% | . | . | 4.1% | .
Cc1cc(C(=O)Nc2ccc(Br)cn2)sc1C | . | -6.9% | . | . | -10.7% | .
CCOC(=O)c1c(S(=O)(=O)N2CCCC(C(=O)Nc3cccc(Cl)c3)C2)c(C)n(C)c1C (stereo not drawn) | . | 0.0% | . | . | 2.2% | .
Cn1cc(/C=C2\SC(=O)N(c3ccc(O)cc3)C2=O)c2ccccc21 | 5.0% | 0.1% | -16.9% | 44.9* | -3.9% | 90.6*
COc1ccccc1N1CCN(C2CC(=O)N(c3ccc(Cl)cc3)C2=O)CC1 (stereo not drawn) | 12.7% | 4.8% | 8.2% | -1.5 | -1.0% | .
Cc1cc(C(=O)c2ccc(Cl)cc2)c(NC(=O)CCl)s1 | 1.4% | 3.7% | 2.5% | -3.1 | -30.0% | -6.4
SMILES | LmPK inhibitor | TbPYK inhibitor | Giardia FBPA inh | Cycloheximide cs | Sm TGR inh | Shiga toxin inh
Cc1ccc2c(c1)C(O)(CC(=O)/C=C/C=C/c1ccccc1)C(=O)N2 (stereo not drawn) | 7.0% | -10.4% | 0.0% | 27.2* | -34.3% | 22.5
CCC(C)n1c(=O)c2sccc2n2c(CCCC(=O)N3CCC(C(N)=O)CC3)nnc12 (stereo not drawn) | 1.3% | 5.0% | . | -4.0 | 7.08µM* | -8.3
CCC(C)NC(=O)CSc1nnc(-c2ccc(C)cc2)c(-c2ccc(C)cc2)n1 (stereo not drawn) | . | 1.4% | . | . | 0.9% | .
CNC(=O)OCc1nc(SC2CCCCO2)n(C)c1COC(=O)NC (stereo not drawn) | . | 2.0% | . | . | . | .
CCOC(=O)C1=C(CN2CCN(c3ccccc3F)CC2)NC(=O)NC1c1ccc(OC)cc1 (stereo not drawn) | . | -4.3% | . | . | -1.6% | .
c1ccc2c(c1)oc1c(Nc3ccc4c(c3)OCO4)ncnc12 | -3.3% | 4.2% | -19.8% | 45.3* | -8.9% | 100.3*
O=C(/C=C/c1cccc([N+](=O)[O-])c1)NCCSc1ccccc1 | 0.4% | -7.9% | -2.6% | 17.1* | 0.4% | 14.8
O=C(Nc1ccc([N+](=O)[O-])cc1)c1ccccc1F | 10.4% | 1.8% | 1.5% | 39.0* | -6.8% | 116.9*
O=C(c1cc(-c2ccc(Cl)cc2)on1)N1CCOCC1 | -11.0% | 0.9% | 6.1% | 29.2* | 0.1% | 110.6*
Nc1ncnc2c1ncn2[C@@H]1O[C@H](C(=O)NCc2ccc(OC(F)(F)F)cc2)[C@@H](O)[C@H]1O | . | 1.9% | . | . | . | .
CCCCn1nnnc1C(c1ccccc1)N1CCN(c2ccc(F)cc2)CC1 (stereo not drawn) | . | 1.9% | . | . | . | .
O=C(NCc1nc(-c2ccc(C(F)(F)F)cc2)no1)c1cccs1 | -0.1% | -1.4% | -15.7% | 8.2* | 12.8% | 17.7
O=C(c1cc2c(ccc3ccccc32)oc1=O)N1CCCC1 | 2.0% | -2.9% | -0.6% | -1.4 | -7.6% | -9.1
CCS(=O)(=O)N1Cc2ccccc2CC1C(=O)Nc1ccc(F)cc1 (stereo not drawn) | 4.7% | -1.0% | 3.3% | 24.3* | 7.1% | 36.0*
COc1cc2cc(CCCOC(=O)c3ccco3)oc(=O)c2cc1OC | . | -6.3% | . | . | 50.1µM* | .
